Several values for one entry are separate records, joined by “and”; a condition that tells them apart may be missing. Identical values can stand only once. The whole screen tested about 5,500 compounds, of which about 2,000 (36%) were called active. Inconclusive results (about 18%) are left out. No stated cut-off is given here; in the data, active means normalized growth mostly below about 0.91 (no sharp cut-off); inconclusive means no clear call, values can overlap the other calls; inactive means mostly above about 0.92. This is one part of the list.
Test: chemical genetic growth profiling, strain panel (AID 1159580);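 further: tested at 20 µM; growth read once vehicle control cultures reached saturation at 30 °C; 1 = growth at the plate median or of vehicle wells; lower values mean less growth of the strain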
Details: S. cerevisiae deletion strains, growth OD

Measured: normalized growth

CC1(C)O[C@H]2[C@H](O)C[C@](O)(C(N)=O)C[C@H]2O1
inactive: locus YAL013W, strain DEP1, hits give low values 1.01 | locus YAL021C, strain ccr4, hits give low values 0.996 | locus YAL026C, strain drs2, hits give low values 1.04 | locus YAL030W, strain snc1, hits give low values 1.01 | locus YBL061C, strain skt5, hits give low values 1.01 | locus YBR009C, strain hhf1, hits give low values 1.02 | locus YBR021W, strain FUR4, hits give low values 1.02 | locus YBR023C, strain chs3, hits give low values 1.02 | locus YBR171W, strain sec66, hits give low values 1.03 | locus YBR229C, strain ROT2, hits give low values 1.03 | locus YBR231C, strain swc5, hits give low values 1.01 | locus YBR279W, strain paf1, hits give low values 1.01 | locus YCL011C, strain gbp2, hits give low values 1.01 | locus YCL016C, strain dcc1, hits give low values 1.01 | locus YCL029C, strain bik1, hits give low values 1.04 | locus YCL061C, strain MRC1, hits give low values 1.01 | locus YCL069W, strain vba3, hits give low values 1.02 | locus YCR088W, strain abp1, hits give low values 1.01 | locus YDL005C, strain med2, hits give low values 1.01 | locus YDL035C, strain GPR1, hits give low values 1.05 | locus YDL040C, strain nat1, hits give low values 1.01 | locus YDL074C, strain BRE1, hits give low values 1.12 | locus YDL101C, strain DUN1, hits give low values 1.03 | locus YDL185W, strain tfp1, hits give low values 1.02 | locus YDL192W, strain arf1, hits give low values 1.05 | locus YDR001C, strain nth1, hits give low values 1.01 | locus YDR069C, strain doa4, hits give low values 1.01 | locus YDR101C, strain arx1, hits give low values 1.01 | locus YDR137W, strain rgp1, hits give low values 1.04 | locus YDR159W, strain sac3, hits give low values 1.06 | locus YDR162C, strain NBP2, hits give low values 1.04 | locus YDR195W, strain ref2 1.01 | locus YDR297W, strain sur2, hits give low values 1.01 | locus YDR318W, strain mcm21, hits give low values 1.04 | locus YDR334W, strain swr1, hits give low values 1.03 | locus YDR335W, strain msn5, hits give low values 1.02 | locus YDR388W, hits give low values 1.01 | locus YDR392W, strain spt3, hits give low values 0.959 | locus YDR502C, strain sam2, hits give low values 1.03 | locus YEL003W, strain gim4, hits give low values 1.02 | locus YEL037C, strain rad23, hits give low values 1.02 | locus YEL061C, strain CIN8 (second series), hits give low values 1.02 | locus YER015W, strain faa2, hits give low values 1.02 | locus YER016W, strain bim1, hits give low values 1.01 | locus YER110C, hits give low values 1.03 | locus YER111C, strain swi4, hits give low values 0.996 | locus YER155C, strain BEM2 (second series), hits give low values 1.03 | locus YER155C, strain BEM2, hits give low values 0.997 | locus YER167W, strain BCK2, hits give low values 1.02 | locus YFR010W, strain ubp6, hits give low values 1.04 | locus YGL078C, strain dbp3, hits give low values 1.04 | locus YGL086W, strain mad1, hits give low values 1.01 | locus YGL167C, strain pmr1, hits give low values 1.02 | locus YGL173C, strain kem1, hits give low values 1.03 | locus YGL227W, strain vid30, hits give low values 1.01 | locus YGL240W, strain doc1, hits give low values 1.01 | locus YGL248W, strain PDE1, hits give low values 1.05 | locus YGL253W, strain hxk2, hits give low values 1.03 | locus YGR078C, strain PAC10, hits give low values 1.04 | locus YGR135W, strain pre9, hits give low values 1.05 | locus YGR252W, strain gcn5, hits give low values 1.09 | locus YHR013C, strain ard1, hits give low values 1.02 | locus YHR027C, strain rpn1, hits give low values 1.03 | locus YHR030C, strain SLT2, hits give low values 1.01 | locus YHR079C, strain IRE1 (second series), hits give low values 1.03 | locus YHR079C, strain IRE1, hits give low values 0.99 | locus YHR094C, strain hxt1, hits give low values 1.02 | locus YHR129C, strain ARP1, hits give low values 1.04 | locus YHR142W, strain chs7, hits give low values 1.03 | locus YHR200W, strain rpn10, hits give low values 1.05 | locus YIL066C, strain RNR3, hits give low values 1.03 | locus YIL073C, strain SPO22, hits give low values 1.16 | locus YIL125W, strain kgd1, hits give low values 1.01 | locus YIR030C, strain dcg1, hits give low values 1.03 | locus YJL092W, strain hpr5, hits give low values 1.01 | locus YJL095W, strain BCK1 (second series), hits give low values 1.02 | locus YJL095W, strain BCK1, hits give low values 1.1 and 1.02 | locus YJL115W, strain asf1, hits give low values 1.01 | locus YJL129C, strain trk1, hits give low values 1.01 | locus YJL134W, strain LCB3, hits give low values 1.01 | locus YJL154C, strain vps35, hits give low values 1.02 | locus YJL164C, strain tpk1, hits give low values 1.02 | locus YJL166W, strain qcr8, hits give low values 1.02 | locus YJL168C, strain set2, hits give low values 1.02 | locus YJL187C, strain SWE1 (second series), hits give low values 1.05 | locus YJL187C, strain SWE1, hits give low values 1.01 | locus YJR043C, strain POL32, hits give low values 1.05 | locus YJR066W, strain TOR1, hits give low values 0.951

Source: PubChem BioAssay AID1159580 (chemical genetic matrix, 2015)
